Experiments:
Test in all cases: PBM binding z-score (relative to random genomic background probes); higher = stronger binding; sequences stand for … in GC…GCGATTGACAGCGTAGAATGAAGG
[1] = system: PPARg:RXRa DBDmut IVT, anti-RXR (DBD mutation: RXRa K156A/R161A, NR concentration 270 nM, RXRa partner concentration 90 nM)
Outline: (§1)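 Binding z-scores were set against random background probes. The data came from custom Agilent 4×180K protein-binding microarrays carrying double-stranded probes with 34-nt variable regions, incubated 1 h with ligand-free nuclear receptor dimers. Partner-specific antibodies detected binding, and scanned fluorescence was regression-normalized.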

[2] = system: PPARg:RXRa IVT, anti-PPARg (NR concentration 270 nM, RXRa partner concentration 90 nM)
Outline: as §1

[3] = system: PPARg DBDmut:RXRa IVT, anti-PPARg (DBD mutation: PPARg1 K132A/R137A, NR concentration 270 nM, RXRa partner concentration 90 nM)
Outline: as §1

[4] = system: PPARg DBDmut IVT, anti-PPARg (DBD mutation: PPARg1 K132A/R137A, NR concentration 270 nM)
Outline: as §1

[5] = system: PPARg homodimer (NR concentration 180 nM)
Outline: as §1

[6] = system: PXR:RXRa (NR concentration 270 nM, RXRa partner concentration 90 nM)
Outline: as §1

[7] = system: PXR homodimer (NR concentration 270 nM)
Outline: as §1

[8] = system: RARa:RXR (NR concentration 270 nM, RXRa partner concentration 90 nM)
Outline: as §1

[9] = system: RARa homodimer (NR concentration 270 nM)
Outline: as §1

[10] = system: RARb:RXRa (NR concentration 270 nM, RXRa partner concentration 90 nM)
Outline: as §1

Sequence	PBM binding z-score [1]	PBM binding z-score [2]	PBM binding z-score [3]	PBM binding z-score [4]	PBM binding z-score [5]	PBM binding z-score [6]	PBM binding z-score [7]	PBM binding z-score [8]	PBM binding z-score [9]	PBM binding z-score [10]
GCTCCTAGGTCAGGTTGGTCAGCTAACGGGTACG	3.08	2.33	0.131	-0.79	0.823	0.632	0.2	1.26	-0.173	3.58
CCTACTGGCCCACGAAAGGTCATTGATTCAGTGA	-0.126	0.861	-0.814	-1.14	3	5.2	1.92	5.64	2.79	3.94
CCATACGGGTCACTGACAGGTTATAGCATTTGGA	2.31	3.21	0.442	0.0659	2.58	3.55	0.194	4.58	1.68	3.81
GCAGACACGTGAAACGCAGGTAACTCAGGGTGGC	-1.12	-0.582	-0.764	-0.343	-2.11	-0.819	-0.73	-0.666	-0.899	-0.551
TAGCCTAGGTCATGAGGGCCAGTATAGTGTCGGC	2.17	3.05	0.44	-0.29	0.909	1.6	-0.521	2.56	-0.556	3.8
AGAATGAGGTTACCAAGGATCAGGGAAACGCTTG	3.39	3.37	1.28	0.207	0.544	1.28	0.0221	2.01	-0.233	2.04
ACTTTCGGGTCAACGAGGTTATAGCACGCGTATA	3.31	4.16	1.8	1.14	2.32	5.37	6.97	4.91	1.53	4.29
TCTAGCATGCCAGAGGGTCACTCAAGAGGTACGG	0.74	0.403	-0.182	-1.1	0.757	1.74	-0.449	2.86	-0.513	2.11
ATAAGTAGGTTATCGGGTCATTCAGTTTGCGCAT	7.58	7.8	5.22	5.33	3.5	3.91	7.66	3.84	2.2	2.61
ACTATTAGTTGACTTAGGGCAGCCGATACGACGC	0.0635	0.0175	1.35	0.429	-0.15	-0.251	-0.115	-0.045	0.705	0.758
TGCATGAGGTTATAAGATCAGGGAACGTTGCAAA	-0.354	0.643	0.656	0.178	0.466	0.667	-0.0693	1.48	0.252	1.4
TCTATTAGTTGAAGGGCAGCCGACGAGTCCGTTT	2.37	0.427	0.454	1.07	0.963	0.654	0.958	0.447	0.781	1.37
TCTATTAGTAGAAGGGCAACCGACGAGTCCGTTT	1.9	0.562	0.63	-0.0614	0.492	0.479	0.325	0.693	0.276	1.36
TAGCCTAGGTCATTGGGCCTGTATAGTACGCATC	2.39	3.03	-0.124	-0.181	1.46	1.65	-0.0817	2.37	-0.457	3.55
GCTTACGGGTCAAAGGTTATAGGATGAATAGAAT	4.59	5.81	2.01	1.61	3.34	6.34	0.559	8.36	1.33	4.59
CCTGCTATGTCATGGTCAGCTAATCTACAGTATG	0.893	0.445	0.205	0.546	-0.0268	-0.217	-0.359	-0.187	-0.218	0.913
GCGACTGGGGCAAAGCAGGTTCCCATAAGGTTGG	3.87	2.9	-1.3	-1.28	-0.328	-0.524	-0.517	-0.168	-1.06	0.44
TCAGATAGGTAATACAGGTGAAAGTCGGCATCTA	2.72	1.82	0.894	0.382	0.675	0.557	0.387	0.619	1.19	0.567
TATACAGGGTCAAAGGCCAGAGTCCGAATGTCGA	2.36	4.8	1.49	0.522	2.08	4.27	0.713	5.31	0.835	4.31
ACTATTAGTTGAGACGAGGGCAGCCGATAGGTTG	0.368	0.416	0.598	0.645	0.479	0.456	-0.0477	0.335	0.445	0.854
TAGCCTAGGTCATTCGGGGGCCAGTATAGAAAGC	2.62	4.33	2.22	5	1.93	3.84	0.257	3.92	0.944	3.99
GCAGACAGGCGAAACGCAGGTAACTCAGGGTGGC	-0.782	-0.814	-1.19	-1.5	-0.436	-0.82	-0.795	-0.316	-1.37	-0.55
CCTACTGGGCGATCAGGTCATTGATATCAACGTT	1.18	1.66	-0.36	-0.403	0.86	1.29	0.227	1.47	0.157	1.6
TGAATGAGTTTATAAGATCAGGGAACGTTGCAAA	-0.937	-0.179	0.631	0.748	0.106	0.215	0.318	0.174	0.105	-0.00933

— the supplement of paper PMC6555819
